Assay outcomes as filed in PubChem BioAssay.
Hits are enriched below; roughly 11% of the tested compounds scored in any of these assays.
HP1b binding inh: HTS for Inhibitors of HP1-beta Chromodomain Interactions with Methylated Histone Tails; Chromobox protein homolog 1 (Homo sapiens), P83916; AlphaScreen HP1-beta / biotin-H3K9me3 peptide binding; Potency, µM (doses to about 114 µM), usual class: inhibitors; 390,000 compounds, 0.56% hits; further: nearly all actives have a fitted effect of over 70% in size
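Compound inhibition of the preformed complex between 50 nM HP1-beta and 50 nM biotinylated H3K9me3 peptide was read by AlphaScreen. Buffer was PBS pH 7.4 with 0.01% Tween-20. Incubations ran 30 min at room temperature, with 10 ug/mL donor/acceptor beads.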
L3MBTL1 inh: qHTS Assay for the Inhibitors of L3MBTL1 | AlphaScreen L3MBTL1–H3K9me1 peptide binding | 230,000 compounds, 0.66% hits | Lethal(3)malignant brain tumor-like protein 1 (Homo sapiens), Q9Y468 | Potency, µM (highest dose often 57.1 µM), actives largely listed as inhibitors; further: nearly all actives have a fitted effect of over 60% in size
Target sequence (Q9Y468 whole entry, looked up): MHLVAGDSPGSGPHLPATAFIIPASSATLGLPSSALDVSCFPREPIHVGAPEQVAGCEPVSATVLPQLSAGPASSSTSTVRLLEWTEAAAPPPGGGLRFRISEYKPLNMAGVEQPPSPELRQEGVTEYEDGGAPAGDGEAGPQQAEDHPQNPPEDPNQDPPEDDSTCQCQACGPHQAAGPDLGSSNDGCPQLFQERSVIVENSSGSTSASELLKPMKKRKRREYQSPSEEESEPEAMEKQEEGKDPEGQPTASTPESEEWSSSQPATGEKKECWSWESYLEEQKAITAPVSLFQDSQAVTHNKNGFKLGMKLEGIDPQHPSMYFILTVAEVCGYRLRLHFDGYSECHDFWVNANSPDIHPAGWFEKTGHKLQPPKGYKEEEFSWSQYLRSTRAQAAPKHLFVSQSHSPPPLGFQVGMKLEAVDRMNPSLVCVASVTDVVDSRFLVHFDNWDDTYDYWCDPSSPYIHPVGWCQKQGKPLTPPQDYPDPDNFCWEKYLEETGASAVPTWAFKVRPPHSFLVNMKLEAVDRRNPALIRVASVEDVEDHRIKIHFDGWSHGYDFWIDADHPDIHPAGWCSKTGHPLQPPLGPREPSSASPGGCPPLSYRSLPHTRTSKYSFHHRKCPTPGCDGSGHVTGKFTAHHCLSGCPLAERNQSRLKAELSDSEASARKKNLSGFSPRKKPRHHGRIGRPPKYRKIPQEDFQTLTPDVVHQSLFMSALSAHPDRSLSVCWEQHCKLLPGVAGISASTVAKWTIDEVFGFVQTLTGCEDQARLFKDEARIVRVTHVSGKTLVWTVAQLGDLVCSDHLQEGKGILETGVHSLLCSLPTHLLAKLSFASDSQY
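Displacement of a biotinylated histone H3(1-15) peptide monomethylated at Lys9 (75 nM) from L3MBTL1 (50 nM) was measured by AlphaScreen after a 30 min room-temperature compound incubation; cefsulodin titration served as intraplate control.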
JMJD2A Tudor inh: qHTS Assay for Inhibitors of JMJD2A-Tudor Domain | Lysine-specific demethylase 4A (Homo sapiens), O75164 | AlphaScreen JMJD2A-Tudor / H3K4me3 peptide binding | Potency, µM (titrated, usually from 114 µM), usual class: inhibitors | 390,000 compounds, 4.4% hits | AID 504339, 2011; further: nearly all actives have a fitted effect of over 50% in size
BAZ2B block: qHTS Assay for Inhibitors of BAZ2B. Bromodomain adjacent to zinc finger domain protein 2B (Homo sapiens), Q9UIF8. AlphaScreen BAZ2B-H3K14Ac peptide displacement. Potency, µM (series often up to 114 µM), actives largely listed as inhibitors. 360,000 compounds, 4.4% hits; further: nearly all actives have a fitted effect of over 60% in size
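AlphaScreen luminescence quantifies BAZ2B engagement of H3K14Ac peptide; the protein and biotinylated peptide are both at 50 nM final, buffer PBS pH 7.4 with 0.01% Tween-20, all steps at room temperature.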
G9a inh: qHTS Assay for Inhibitors of Histone Lysine Methyltransferase G9a; Histone-lysine N-methyltransferase EHMT2 (Homo sapiens), Q96KQ7; G9a H3K9 monomethylation, AlphaScreen, 2 h; 350,000 compounds, 8.8% hits; Potency, µM (titrated, usually from 102 µM), hits mostly inhibitors; further: nearly all actives have a fitted effect of over 75% in size
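Chemiluminescent proximity detection of H3K9 monomethylation, read after 10 min bead incubation in the dark. Reaction: 20 nM G9a, 500 nM biotin-H3K9 peptide, 20 uM SAM cofactor, 2 h, room temperature, following 15 min enzyme-compound preincubation.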
Numbers stand for hits; 0 = inactive; ? = inconclusive; - = not tested or not shown; [ ] = dose if it differs, or a comment. The call rests on the fitted dose curve; in most records, active means well fitted inhibition curve with a large enough effect; inconclusive means small, poorly fitted or top-dose-only effect; inactive means no such curve, though single readings can be large or run the other way.

SMILES	HP1b binding inh	L3MBTL1 inh	JMJD2A Tudor inh	BAZ2B block	G9a inh
COc1ccc2oc(=O)c(C(=O)Nc3ccccc3-c3ccccc3)cc2c1	0	-	0	0	0[12.7 µM]
CCC(CO)Oc1cc(NCc2ccc(C)cc2)c2ncn(C(C)C)c2c1 (configuration not stated)	0	0	56.2µM	-	-
COc1cccc(-c2csc(NC(=O)Oc3ccccc3)n2)c1	?	0	89.1µM	?	0
Cc1cccc(Cc2cnc(NC(=O)C3Cc4ccc(C)cc4C(=O)O3)s2)c1 (configuration not stated)	0	-	0	0	0
O=C(Nc1cccc(O)c1)c1cc(-c2ccccc2F)no1	0	-	?	0	?
CCn1c(SCC(=O)Nc2ccc(N3CCOCC3)c(Cl)c2)nnc1-c1ccc(N)cc1	0	-	?	0	45µM
CC1CC(C)CN(CC(=O)N2CCOCC2)C1 (configuration not stated)	0	0	25µM	50µM	8.9µM
CC(/C=C/c1ccccc1)=N\NC(=S)NC(C)C	?	0	45µM	?	50µM
CC1=C(c2ccc(C)cc2)S(=O)(=O)N(Cc2ccc(C(=O)Nc3ccc(F)cc3C)cc2)C1=O	0	-	0	0	0
N#C/C(=C\c1ccc(N2CCCCC2)o1)C(=O)Nc1cccc(Br)c1	0	0	0	0	?
COc1ccc2c(c1)C(C)CC(C)(C)N2C(=O)Nc1ccccc1 (configuration not stated)	0	0	0	?	22.4µM
Cc1c(C(=O)NC(C)c2ccccc2)sc2ncnc(N(C)C3CCCCC3)c12 (configuration not stated)	0	-	0	0	0
COc1ccc(C2C(C#N)=C(N)OC3=C2C(=O)CC(C)(C)C3)cc1OC (configuration not stated)	0	0	0	0	0
COc1ccc(-c2cc(C(=O)NCc3ccco3)c3ccccc3n2)cc1OC	0	-	0	-	-
Cc1ccc(-c2ccc(=O)n(CC(=O)NC(C)c3ccccc3)n2)cc1 (configuration not stated)	0	-	0	0	0
CCOc1cc(C(=O)Nc2cc3c(cc2N2CCCC2)n(C)c(=O)c(=O)n3C)cc(OCC)c1OCC	0	-	0	0	10µM
COc1cc(NC(C)=O)c2ncccc2c1NC(C)=O	0	-	0	0	0
COc1cccc(NC(=O)CC(C)S(=O)(=O)c2ccc3c(c2)NC(=O)CO3)c1 (configuration not stated)	0	-	0	0	0
CC1(C)NC(=O)N(CCOc2cccc(Cl)c2Cl)C1=O	0	0	0	0	0
COCCOc1ccc(C(F)(F)F)cc1NC(=O)c1ccc(C(F)(F)F)cc1	0	0	0	0	0
Cc1ccc(Cl)c(OCCCCN(C)Cc2ccccc2)c1	0	0	2.8µM	0	10µM
N#CC1=C(N)NC(SCC(=O)c2ccccc2)=C(C#N)C12CCCC2	0	0	?	?	50.1µM
CC(CNCC1CCCO1)COc1cccc2ccccc12 (configuration not stated)	?	0	1.8µM	?	?
COc1ccc(CNC(=O)C(CCSC)NS(=O)(=O)c2ccc3c(c2)oc(=O)n3C)cc1 (configuration not stated)	0	-	0	0	0
C#CCOCCOCCOCCNc1nc(N2CCN(C(=O)[C@H](Cc3ccc(O)cc3)n3cc([C@@H](N)C(C)CC)nn3)CC2)nc(N2CCN(C(=O)[C@H](Cc3cc4ccccc4[nH]3)n3cc([C@@H](N)C(C)CC)nn3)CC2)n1 (some centres not stated)	0	?	45µM	28µM	0
SMILES	HP1b binding inh	L3MBTL1 inh	JMJD2A Tudor inh	BAZ2B block	G9a inh
COc1ccccc1N1CCN(Cc2ccco2)CC1	0	0	3.2µM	?	?
COc1ccc(OC)c(S(=O)(=O)Nc2cccc(-c3ccc(N4CCCCC4)nn3)c2)c1	?	-	?	0	3.5µM
COc1cc(NC(=O)Nn2cnnc2)cc(OC)c1OC	0	-	0	0	44.7µM
CN(c1ccccc1)S(=O)(=O)c1cccc(NC(=O)CN2C(=O)NC3(CCCC3)C2=O)c1	0	0	0	0	56µM
Cc1ccc2cc(CN(Cc3ccco3)Cc3nnnn3Cc3ccco3)c(=O)[nH]c2c1	0	-	0	-	-
COc1ccccc1CNC(=O)c1oc2ccc(S(=O)(=O)N3CCOCC3)cc2c1C	0	-	0	0	0
O=C(Nc1nnc(C2=COCCO2)o1)c1ccc([N+](=O)[O-])cc1	0	-	50µM	35µM	?
CCC(CC)c1nn2c(=O)cc(COc3ccc(NC(=O)c4cccc(C)c4)cc3)nc2s1	0	-	0	0	0
Oc1ccc(Br)cc1C=Nc1ccc(Cl)cc1	0	-	0	-	0
